Screening data deposited in PubChem BioAssay by several laboratories.
NadD block = inhibitors of Staphylococcus aureus NadD | purified NadD enzyme, colorimetric absorbance read-out | inhibition, % at 20 µM | 360,000 compounds, 0.78% hits; in the data active = inhibition above about 26%
PP1 counter = counter-screen for PP5 inhibitors: inhibitors of human PP1-alpha. purified PP1alpha, OMFP fluorescence. inhibition, % at 6.7 µM. 320,000 compounds, 0.9% hits;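 active = inhibition above the mean inhibition of all tested compounds plus 3 SD, computed separately for each screening campaign, cut at about 15% in these data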
GRK2 inh = human GRK2 inhibition via aptamer displacement. P25098. bead flow cytometry, FAM-aptamer displacement from GRK2. inhibition of aptamer binding, % at 10 µM. 330,000 compounds, 0.59% hits. AID 488847;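 active = inhibition of aptamer binding above 40%, roughly 3 SD of noise, on plates passing a quality check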;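 also: median bead fluorescence of bound FAM aptamer so fluorescent compounds give negative values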
Exocytosis inh = lytic granule exocytosis inhibition; TALL-104 LAMP-1 surface exposure, flow cytometry; cells stimulated with thapsigargin and PMA; inhibition, % at 10 µM; 360,000 compounds, 0.66% hits;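 active = inhibition above about 55%, limit read from the data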
Beta2AR agonist = agonists of human beta-2 adrenergic receptor inducing internalization; Am2.2-beta2AR cells, FAP receptor internalization, flow cytometry; response, % (concentration not given with the values); 340,000 compounds, 0.43% hits; AID 504454;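 active = response above a set limit, near 3 SD of response in nonfluorescent compounds, cut at about 42% in these data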
Target sequence (P07550 whole entry, looked up): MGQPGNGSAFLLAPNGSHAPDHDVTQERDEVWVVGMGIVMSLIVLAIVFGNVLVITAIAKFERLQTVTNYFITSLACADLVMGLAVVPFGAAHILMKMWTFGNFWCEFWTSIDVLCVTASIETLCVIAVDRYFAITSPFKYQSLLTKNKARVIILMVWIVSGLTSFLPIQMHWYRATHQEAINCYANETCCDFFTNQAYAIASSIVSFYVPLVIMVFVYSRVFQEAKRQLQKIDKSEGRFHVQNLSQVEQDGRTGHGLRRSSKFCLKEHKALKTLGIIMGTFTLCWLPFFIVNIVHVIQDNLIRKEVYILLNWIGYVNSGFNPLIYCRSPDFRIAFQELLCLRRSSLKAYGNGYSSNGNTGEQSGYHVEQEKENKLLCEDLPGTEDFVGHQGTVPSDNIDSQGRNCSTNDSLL
GRK2 CP1 = human GRK2 inhibition confirmation, cherry pick 1; shares compounds with GRK2 inh; bead-bound GRK2, FAM-aptamer displacement, flow cytometry; aptamer displacement, % at 10 µM; 2,000 compounds, 4% hits;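 active = aptamer displacement above 40%, near three times the noise of non-fluorescent compounds, on plates passing quality checks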;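 also: negative values mostly reflect intrinsic compound fluorescence rather than true enhancement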
Aptamer quench SP = aptamer fluorescence quenching in GRK2 counter-screen. AID 504580. shares compounds with GRK2 inh. fluorescence response (% of DMSO), % at 10 µM. 2,000 tested, under 10 active. Carboxyfluorescein RNA aptamer on beads, flow cytometry quenching; stronger effect = lower value;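 active = compounds that quench the bead-bound fluorescent RNA probe, cutting fluorescence to under half of the solvent control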;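 also: counterscreen run without GRK2 so only probe quenching by compound is measured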
GRK2 confirm 2 = human GRK2 inhibition confirmation, cherry pick 2; shares compounds with GRK2 inh; AID 504782; inhibition of aptamer binding, % at 10 µM; 360 tested, under 10 active; bead-bound GRK2, FAM-aptamer displacement, flow cytometry;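 active = inhibition of aptamer binding above 40%, about triple the noise seen with nonglowing compounds, on plates passing quality control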;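 also: negative values mostly come from compounds that fluoresce themselves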
FAM quench SP = quenches fluorescent RNA aptamer, GRK2 hit artifact; shares compounds with GRK2 inh; carboxyfluorescein RNA aptamer beads, flow cytometry quenching; stronger effect = lower value; fluorescence response vs DMSO, % at 10 µM; 360 tested, under 10 active; AID 588494;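 active = response vs DMSO under 50%, meaning signal dropped by over half, treated as fluorescence quencher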;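 also: labelled aptamer on streptavidin beads without GRK2 as a quench counter-screen; 100% = bead fluorescence of DMSO wells and lower means quenching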
* marks the source's active call; other numbers are inactive results; / = no result shown. The list is not random: actives were taken first. Their share in the collection is about 2.9%.

SMILES	NadD block	PP1 counter	GRK2 inh	Exocytosis inh	Beta2AR agonist	GRK2 CP1	Aptamer quench SP	others
O=C(CCC(=O)N1CCSc2ccccc21)NC1CCCCC1	4.7	-3.5	0.0	-3.1	-16.7	/	/
O=C1C2CCCN2C(=O)N1CCCCN1CCN(c2cccc(Cl)c2)CC1 (centres undefined)	-6.8	1.3	100.0*	-0.5	-7.2	/	/	GRK2 confirm 2=3.5;FAM quench SP=99.0
O=C(CN1C(=O)NC(Cc2ccccc2)C1=O)Nc1ccccc1F (centres undefined)	2.8	-1.8	44.0*	-0.5	-3.5	/	/	GRK2 confirm 2=26.0;FAM quench SP=100.0
CC(C)Cn1c(N)c(C(=O)CSc2ccccc2)c(=O)n(C)c1=O	-3.4	0.8	47.0*	1.3	-6.3	-3.0	97.5
Cc1noc(C)c1COc1ccc(C(=O)NNC(=O)c2ccccc2F)cc1	-9.3	0.1	1.0	-1.5	-20.3	/	/
CN1CCN(S(=O)(=O)c2cccc(C(=O)Oc3cccc(Br)c3)c2)CC1	-5.7	-5.1	0.0	-12.3	2.7	/	/
COc1ccc(Cl)cc1NC(=O)C1CCN(C(=O)C2CC(=O)N(c3ccc(C)cc3)C2)CC1 (centres undefined)	3.5	0.3	0.0	-4.4	-7.7	/	/
COc1ccc(-c2nc3ccccc3c(=O)n2CC(C)C)cc1	-3.8	-0.1	98.0*	2.1	-6.4	-1.0	95.8
COc1ccc(Cl)cc1Nc1nnc(-c2ccncc2)s1	-13.1	0.2	55.0*	-0.5	-0.3	-11.0	102.9
COc1ccccc1CN1CC(C(=O)NCCc2ccccc2Cl)CCC1=O (centres undefined)	-3.2	1.0	76.0*	-0.3	1.4	1.6	96.4
Cc1ccc(SCCc2ccc(C)nc2)cc1	-1.5	2.9	2.0	-0.4	-0.9	/	/
CCN(CC(=O)NC(C)(C)C)Cc1nc2c(Br)cc(Br)cc2c(=O)[nH]1	-5.2	1.0	0.0	0.6	-7.7	/	/
Cn1c2c(c(=O)[nH]c1=O)C(c1cccc(O)c1)C1=C(N2)c2ccccc2C1=O (centres undefined)	3.9	/	/	3.7	-15.6	/	/
O=C(NCc1ccco1)C1CCCN1C(=O)NCc1ccccc1 (centres undefined)	6.7	-5.2	0.0	-2.2	1.2	1.1	97.3
COc1ccccc1CN1CC(C(=O)NCc2cccc(Cl)c2)CCC1=O (centres undefined)	1.9	-4.2	0.0	16.9	-2.3	/	/
Cc1ccc(NC(=O)CCn2c(=O)[nH]c3ccsc3c2=O)cc1F	0.5	-0.2	71.0*	-0.8	-17.5	-0.1	99.5
N=c1n(CCO)c2ccccc2n1Cc1ccc(Cl)cc1	-5.9	0.9	0.0	-3.1	2.4	/	/
O=C(CN(Cc1ccc(F)cc1)C(=O)CCC(=O)Nc1ccccn1)NCc1ccco1	1.6	0.4	100.0*	-2.3	-4.8	5.3	104.8
CCC(=O)N1c2ccc(S(=O)(=O)CCC(=O)Nc3ccc(OC)cc3OC)cc2CC1C (centres undefined)	-8.2	6.1	5.0	-0.3	-10.3	/	/	GRK2 confirm 2=-29.2;FAM quench SP=102.0
CCC(C(=O)NNC(=O)c1cnccn1)c1ccccc1 (centres undefined)	2.5	-1.9	0.0	-3.2	-0.9	/	/
O=C(NCCOc1nc(N2CCOCC2)nc(N2CCOCC2)n1)Nc1ccccc1	1.4	-5.0	46.0*	-5.7	4.8	0.4	97.5
COCCn1c(C)cc(C2=NNC(=NC(C)(C)C)SC2)c1C	4.3	3.5	0.0	-3.4	-0.7	/	/
CCC(=O)N1CCc2cc(S(=O)(=O)CCC(=O)NCc3cccs3)ccc21	7.4	-3.6	0.0	-0.4	-10.5	/	/	GRK2 confirm 2=11.5;FAM quench SP=99.0
CC(=O)Nc1ccc(NC2=C/C(=N/S(=O)(=O)c3cccs3)c3ccccc3C2=O)cc1	-3.0	3.3	3.0	48.9	31.3	/	/
CCN(CC)C(=O)COc1ccc2oc(-c3ccco3)cc(=O)c2c1	-0.5	0.7	62.0*	6.8	-13.0	14.9	96.3
SMILES	NadD block	PP1 counter	GRK2 inh	Exocytosis inh	Beta2AR agonist	GRK2 CP1	Aptamer quench SP	others
CC(=O)Nc1ccc(SC[C@H](Cc2ccccc2)N2CC[C@@H](C(C)(C)C)CCC2=O)cc1	-3.2	11.9	10.0	-7.0	19.2	/	/
Cc1ncoc1C(=O)N1CCCC(N2CCN(c3cccc(C(F)(F)F)c3)CC2)C1 (centres undefined)	2.7	-0.1	0.0	-1.5	-2.1	/	/
C=CCSc1nc2c(sc3nc(C)cc(C)c32)c(=O)[nH]1	26.8	-2.6	5.0	-0.4	14.4	/	/
Cc1cc(C(=O)Nc2ccc3c(c2)OCO3)no1	0.2	-5.1	0.0	1.1	4.6	/	/
COc1ccc(CNC(=O)C2CCCN(Cc3nc(-c4cccc(C)c4)oc3C)C2)cc1 (centres undefined)	0.7	0.7	0.0	12.2	-5.2	0.4	95.1
CC(C)CNC(=O)CSc1nc2nn(-c3ccccc3)c(=O)c-2c2n1CCCCC2	6.0	-2.1	39.0	-1.8	-15.7	-4.2	99.1
O=C1NCCN(Cc2ccc(F)cc2)C1CC(=O)N1CC=C(c2ccccc2)CC1 (centres undefined)	-3.8	2.4	3.0	0.0	4.8	/	/
COC(=O)COc1ccc(C2Nc3c(Cl)ccc(C(=O)O)c3C3C=CCC32)cc1 (centres undefined)	7.9	-0.5	13.0	2.8	-2.5	/	/
COC(=O)[C@H](Cc1ccccc1)NC(=O)N1CCN(c2ccc(F)cc2)CC1	-3.1	-3.1	0.0	4.1	4.2	-1.4	98.8
O=c1[nH]c(C2CCN(S(=O)(=O)c3ccc(C(F)(F)F)cc3)CC2)nc2c1nnn2Cc1ccccc1	15.9	1.8	3.0	-3.1	10.6	/	/
Cc1ccc(NC(=O)C2CCCN2S(=O)(=O)c2ccc3c(c2)n(C)c(=O)c(=O)n3C)cc1C (centres undefined)	4.3	-1.4	1.0	1.0	-1.8	/	/
CC(C)(C)c1ccc(C(=O)N2CCNCC2)cc1	-2.0	-1.0	65.0*	-2.1	3.2	2.7	103.1
COc1cccc(CN(Cc2cccnc2)S(=O)(=O)c2ccc(-n3cnnn3)c(C)c2)c1	1.8	-1.4	29.0	-1.9	22.9	-2.1	107.0
Cc1ccc(N2CC(C(=O)Nc3ccc(C)c(S(=O)(=O)N(C)C)c3)CC2=O)cc1 (centres undefined)	-6.7	1.1	0.0	0.4	-3.2	/	/
O=C(O)c1ccc(-c2nc(-c3ccc(Cl)cc3Cl)cs2)cc1	2.8	-0.8	1.0	-4.2	13.2	/	/
